Data: PubChem BioAssay (NCI)
Compounds without any hit were thinned out: in the full panel of roughly 83,000, 20% have a hit.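 Each cell line was grown in a 96-well plate and treated with one concentration of compound for 48 hours. Values below 10 were considered active.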 Values without a mark were called inactive. The source made the active and inactive calls.

system: BT-549 breast; assay: NCI-60 one-dose screen, 48 h (100 = growth as untreated, 0 = no growth, -100 = all killed); conditions: 10 µM unless noted

In order of falling growth:
1. COc1cc2c(c(OC)c1OC)C(=O)CC(c1cccc(NC(=O)c3cc(NC(=O)[C@@H](N)CO)ccc3C)c1)O2 (stereo partly drawn)  121%
2. Cc1ccc(-c2nc(Nc3ccccc3S(N)(=O)=O)c3ccccc3n2)cc1  115%
3. CCOC(=O)C(N=Nc1ccc(S(=O)(=O)N=C(N)N)cc1)C(C)=O (stereo not drawn)  113%
4. O=C(/C=C/c1ccc(O)c(O)c1)NC1CCOC1O (stereo not drawn)  108%
5. O=C(O)Cn1c(O)c(/C=C2/C=c3cc4c(cc3=NC2=O)OCCO4)sc1=S  104%
6. CCCCSc1nc(NCCc2c[nH]c3ccccc23)c(C#N)c(-c2ccc(F)cc2)n1  101%
7. Cc1ccc(-c2nc(C#N)c(S(=O)(=O)N3CCN(S(=O)(=O)c4ccc(Cl)cc4)CC3)o2)cc1  99.8%
8. COc1ccc(N2N=C(c3ccc4c(c3)OCO4)CC2c2cccc(NC(=O)CCCNS(=O)(=O)c3ccc(F)cc3)c2)cc1 (stereo not drawn)  97.3%
9. Cc1cccc(NC(=O)CN2CCN(c3ncnc4c3cnn4-c3ccccc3)CC2)c1  89.9%
10. O=c1[nH]c2ccccc2cc1CSc1cccc(Nc2nccc(-c3ccc4ccccc4c3)n2)c1  85.4%
11. CC(C)CSc1nc(NCCc2c[nH]c3ccccc23)c(C#N)c(-c2ccc(Cl)cc2)n1  83.5%
12. CCCSc1nc(NCCc2c[nH]c3ccccc23)c(C#N)c(-c2ccc(OC)cc2)n1  83.2%
13. Cc1ccc(-n2c(-c3cc4ccccc4nc3Cl)noc2=O)cc1  81.1%
14. CC(/C=C1\SC(=S)N(CCCC(=O)NC(CC(C)C)C(=O)O)C1=O)=C\c1ccccc1 (stereo not drawn)  78%
15. Cc1ccc(C(=O)C(c2c[nH]c3ccccc23)c2c[nH]c3ccccc23)cc1  69.1%
16. CN(C)CCn1c2ccccc2c2nc3cc(C(F)(F)F)ccc3nc21  62.2%
17. C#CCOc1cc(N(CC)CC)ccc1C(C(=O)NC(C)(C)C)N(C(=O)C1CCc2cc(F)ccc2O1)c1ccc(F)c(Cl)c1 (stereo not drawn)  61.9%
18. COC(=O)/C=C/c1cccc2c1C(=O)NC(C)(c1cc3ccccc3oc1=O)N2 (stereo not drawn)  58.2%
19. O=C(c1ccc(OCCN2CCOCC2)cc1)C1[C@H](c2ccc(Cl)cc2)[C@@H](c2ccccc2)NC12C(=O)Nc1ccc(Cl)cc12 (stereo partly drawn)  57.1%
20. CC(=O)OC[C@@]1(C)C2CC[C@]3(C)C(CC=C4C5CC(C)(C)CC[C@]5(C(=O)Nc5cccc(C)c5)CC[C@]43C)[C@@]2(C)C[C@@H](OC(C)=O)[C@@H]1OC(C)=O (stereo partly drawn)  47.4%
21. CC1(C)CC[C@]2(C(=O)O)CC[C@]3(C)C(=CCC4[C@@]5(C)C[C@@H](O)[C@@H]6OC(c7cccc(Br)c7)OC[C@@]6(C)C5CC[C@]43C)C2C1 (stereo partly drawn)  44.4%
22. C/C(=N\N=C1/C(=O)Nc2ccccc21)c1ccc2c(c1)Nc1ccccc1S2  43.9%
23. CCN(CC)c1ccc(/C=N/Nc2nc(-c3ccc(Br)cc3)cs2)c(O)c1  37.4%
24. COc1ccc2[nH]cc(-c3nc(N)nnc3-c3cn(C)c4ncccc34)c2c1  36.5%
25. COc1ccc(N2N=C(c3ccc4c(c3)OCO4)CC2c2cccc(NC(=O)CCNS(=O)(=O)c3ccc(Cl)cc3)c2)cc1 (stereo not drawn)  34.5%
26. Cn1cc(-c2nc(N)nnc2-c2c[nH]c3ccc(Br)cc23)c2cccnc21  33.9%
27. Cc1nc(Nc2ccccn2)sc1C(=O)CC(SCC(=O)Nc1ccc(Cl)cc1)c1ccccc1F (stereo not drawn)  24.2%
28. COc1ccc(NC(=O)[C@@H](N)Cc2ccccc2)cc1C(=O)Nc1cccc(C2CC(=O)c3c(cc(OC)c(OC)c3OC)O2)c1 (stereo partly drawn)  19.8%
29. CC1(C)CC[C@]2(C(=O)O)CC[C@]3(C)C(=CCC4[C@@]5(C)C[C@@H](O)[C@@H]6OC(c7ccccc7Br)OC[C@@]6(C)C5CC[C@]43C)C2C1 (stereo partly drawn)  13.5%
30. COc1ccc(NC(=O)[C@H](CO)NC(=O)OC(C)(C)C)cc1C(=O)Nc1cccc(C2CC(=O)c3c(cc(OC)c(OC)c3OC)O2)c1 (stereo partly drawn)  12.7%

For C=C1CCC2C3(C)COC(c4ccccc4)OC3CCC2(C)C1CC(Sc1ccccc1)C1=CCOC1=O (stereo not drawn), the growth was -19% (active).
With O=C1c2c(c3c4cc(F)ccc4oc3c3[nH]c4ccc(Br)cc4c23)C(=O)N1O the growth was 1.19% (active).
For C#C[C@]1(O)CC[C@H]2[C@@H]3CC=C4c5sc(-c6ccc(O)c(O)c6)nc5CC[C@]4(C)[C@H]3CC[C@@]21C, the growth was -93.3% (active).
In the case of O=C(COc1ccc(NC(=O)Nc2ccc(Cl)c(Cl)c2)cc1)N=Nc1c(O)[nH]c2ccccc12, the growth is reported as -38.4% (active).
CCN1C(=O)N(CC)C2NNC(Sc3c(C(=O)O)c4ccccc4n(C4CCCC4)c3=O)=NC21 (stereo not drawn) was tested, and the growth was 6.1% (active).
In the case of Cc1cc(=O)oc2cc(OCCCCOc3ccc(/C=C/C(=O)Nc4ccccc4N)cc3)ccc12, the growth is reported as -23.9% (active).
For Cc1ccc(/C=C/c2n(Cc3ccc4ccccc4c3)c3ccccc3[n+]2Cc2ccc3ccccc3c2)cc1, the growth was -69.9% (active).
In the case of Brc1ccc(-c2n(Cc3ccc4ccccc4c3)c(-c3ccccc3)c(-c3ccccc3)[n+]2Cc2ccc3ccccc3c2)cc1, the growth is reported as -96.7% (active).
